Test results reported in PubChem BioAssay (NCATS).
Records with an inconclusive call do not appear. Entries that show only a call come without a potency. Unmarked numbers belong to inactive results. The source made the active and inactive calls. Calls follow the shape of the dose curve; as a rule, active = well fitted inhibition curve with a large enough effect; inconclusive = small, poorly fitted or top-dose-only effect; inactive = no such curve, though single readings can be large or run the other way. Where a SMILES comes first, the peptide text is derived from it. Bridges are numbered along the chain shown (N, C = ends). [ ]: non-standard residue; d: D form. NMeY = CN[CH](Cc1ccc(O)cc1)C(=O)O

What was measured:
[1] = system: Zika virus NS2B-NS3 protease (unlinked complex); test: Primary screen GU Rhodamine qHTS for Zika virus inhibitors: Unlinked NS2B-NS3 protease assay (AID 1347159); also: nearly all actives have a fitted effect of over 60% in size; also: potency is read from the fitted curve at half-maximal effect
Procedure, shortened: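 A qHTS format was used, with compound concentrations ranging up to 114 microM. Each compound was preincubated with 25 nM NS2B-NS3 protease, and the substrate was then added at 1.5 microM. Curves were fitted with a 4-parameter Hill model.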

[2] = system: Zika virus NS2B-NS3 protease (linked construct); test: Primary screen NINDS Rhodamine qHTS for Zika virus inhibitors (AID 1347160); also: nearly all actives have a fitted effect of over 55% in size
Procedure, shortened: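 Kinetic fluorescence (Ex 480 nm, Em 540 nm) over 15 min with 1.5 microM Rhodamine110 peptide and 25 nM linked protease.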

Cc1noc(-c2ccc(-c3ccc(CC(=O)O)cc3)cc2)c1NC(=O)O[C@H](C)c1ccccc1
Potency [1]: 14.1 µM (active)

C=C1C(=O)OC2C1CCC(=C)C1CC(OC(C)=O)C(=C)C12 (configuration not stated)
Potency [1]: 31.6 µM (active)

CC(=O)c1c(O)cc(O[C@@H]2O[C@H](CO)[C@@H](O)[C@H](O)[C@H]2O)cc1O
Potency [1]: 31.6 µM (active)

Cc1ccc(C(=O)Nc2noc3ccccc23)cc1
Potency [1]: inactive

C[C@@H]1C[C@@H]([C@@H](O)C(C)(C)O)O[C@H]2C[C@@]3(C)C(=C12)C[C@H](O)[C@H]1[C@@]2(C)CCC(=O)C(C)(C)C2CC[C@@]13C (some centres not stated)
Potency [1]: inactive

COc1cc(/C=C/C(=O)OC[C@H]2O[C@@](CO)(O[C@H]3O[C@H](CO)[C@@H](O)[C@H](O)[C@H]3O)[C@@H](OC(=O)/C=C/c3ccc(O)c(OC)c3)[C@@H]2O)ccc1O
Potency [1]: inactive

CC(=O)c1ccc(O[C@@H]2O[C@H](CO)[C@@H](O)[C@H](O)[C@H]2O)cc1
Potency [1]: inactive

CCC(C)C(=O)OC1CC(O)C23C4OCC5(C(O)CC2C1(C)C(O)O4)C3C(=O)C(O)C1(C)C(O)(c2ccoc2)CC2OC251 (configuration not stated)
Potency [1]: inactive

COc1c2c(cc3c1-c1c(cc4c(c1OC)OCO4)CC(C)C(C)C3)OCO2 (configuration not stated)
Potency [1]: inactive

COc1ccc(CC2NCCc3c2[nH]c2ccc(C)cc32)cc1OC (configuration not stated)
Potency [1]: inactive

CCOc1cc(CC(=O)NC(CC(C)C)c2ccccc2N2CCCCC2)ccc1C(=O)O (configuration not stated)
Potency [1]: 20 µM (active)

O=C(OC[C@@]1(O)CO[C@@H](O[C@H]2[C@H](Oc3ccc(O)cc3)O[C@H](CO)[C@@H](O)[C@@H]2O)[C@@H]1O)c1ccc(O)cc1
Potency [1]: inactive

Cc1ccccc1C#Cc1ccc(CCC(=O)O)cc1
Potency [1]: 14.1 µM (active)

CC(=O)O[C@@H]1[C@@H](CO)O[C@@](CO)(O[C@H]2O[C@H](COC(=O)/C=C/c3ccccc3)[C@@H](O)[C@H](O)[C@H]2O)[C@H]1O
Potency [1]: inactive

COC(=O)C1(C)c2[nH]c3ccccc3c2CCN1C(=O)CCl (configuration not stated)
Potency [1]: inactive

CC(O)c1cc(C(=O)N[C@@H](C)Cn2ccc(-c3ccc(C#N)c(Cl)c3)n2)n[nH]1 (some centres not stated)
Potency [2]: inactive

Cc1ccc(F)cc1C(=O)Nc1ccc(C(=O)N2Cc3cccn3Cc3ccccc32)c(Cl)c1
Potency [2]: inactive

COc1cccc2cc3c(c(O[C@@H]4O[C@H](CO[C@@H]5O[C@H](CO)[C@@H](O)[C@H](O)[C@H]5O)[C@@H](O)[C@H](O)[C@H]4O)c12)C(C)OC3=O (some centres not stated)
Potency [1]: inactive
Potency [2]: inactive

COc1cc(O)cc(C)c1C(=O)OC1C(CO)OC(OC2C(O)C(O)C(O)C(O)C2O)C(O)C1O (configuration not stated)
Potency [1]: inactive
Potency [2]: inactive

C=C1C(O)C[C@@H]2C(C(=O)O)=CO[C@@H](O[C@@H]3O[C@H](CO)[C@@H](O)[C@H](O)[C@H]3OC(=O)c3ccc(O)cc3)[C@H]12 (some centres not stated)
Potency [1]: inactive
Potency [2]: inactive

CCCCNc1ncc2c(-c3ccc(CN4CCN(C)CC4)cc3)cn(C3CCC(O)CC3)c2n1 (configuration not stated)
Potency [1]: inactive
Potency [2]: inactive

Cn1nc(C(C)(C)C)cc1C(=O)NC(Cc1cccc(Cl)c1)C(=O)NCC#N (configuration not stated)
Potency [1]: inactive
Potency [2]: inactive

CC1=C2C[C@H]3O[C@@]3(C)CCC3O[C@@]3(C)C[C@@]2(O)OC1=O (some centres not stated)
Potency [1]: inactive
Potency [2]: inactive

COC(=O)C1=CO[C@@H](O)C2C(CO)=CCC12 (some centres not stated)
Potency [1]: inactive
Potency [2]: inactive

C=CC(C)(O)CC[C@H]1C(=C)CCC2[C@](C)(C(=O)O)CCC[C@@]21C (some centres not stated)
Potency [1]: inactive
Potency [2]: inactive

C[C@@H]1C[C@@H](O)[C@@]23CO[C@@H](O)[C@@H]2CCC[C@@H]3[C@@]12C[C@@H](c1ccoc1)OC2=O
Potency [1]: inactive
Potency [2]: inactive

C=C1C(=O)O[C@@H]2C[C@H](C)[C@@]3(O)C=C(C(C)=O)[C@]4(CC3C[C@H]12)C(=O)O[C@H]1C[C@@H](C)C(CCC(C)=O)=CC[C@H]14 (some centres not stated)
Potency [1]: inactive
Potency [2]: inactive

CSc1ccc(C(=O)N[C@@H]2CCCC[C@@H]2NC(=O)CNC(=O)c2cc(C(F)(F)F)ccc2NC(=O)NC(C)C)cc1
Potency [1]: inactive
Potency [2]: inactive

CNC(=O)c1ccccc1Nc1nc(Nc2ccc3c(c2OC)CCCC(N2CCN(CCO)CC2)C3)ncc1Cl (configuration not stated)
Potency [1]: inactive
Potency [2]: inactive

NC(=O)C(CCC(F)(F)F)N(Cc1ccc(-c2ncon2)cc1F)S(=O)(=O)c1ccc(Cl)cc1 (configuration not stated)
Potency [1]: inactive
Potency [2]: inactive

O=C(O)c1cc2cccc([N+](=O)[O-])c2[nH]1
Potency [1]: inactive
Potency [2]: inactive

CC1(C)CCC2(C(=O)OC3OCC(O)C(O)C3O)CCC3(C)C(=CCC4C5(C)CC(O)C(OC6OC(COC7OCC(O)C(O)C7O)C(O)C(O)C6O)C(C)(C)C5CCC43C)C2C1 (configuration not stated)
Potency [1]: inactive
Potency [2]: inactive

CC(=O)OC[C@@]12C(=O)C[C@@H](C)[C@]3(C[C@@H](c4ccoc4)O[C@H]3OC(C)=O)[C@H]1CCC[C@]21CO1
Potency [1]: inactive
Potency [2]: inactive

C=CC(C)(C)c1[nH]c2cc3c(cc2c1CC1NC(=O)C2CCCN2C1=O)C=CC(C)(C)O3 (configuration not stated)
Potency [1]: inactive
Potency [2]: inactive

CCc1ccc(Cc2ccc3c(c2)[C@]2(OC3)O[C@H](CO)[C@@H](O)[C@H](O)[C@H]2O)cc1
Potency [1]: inactive
Potency [2]: inactive

Cn1cc(S(=O)(=O)c2ccc(Cl)cc2)c2cccc(N3CCNCC3)c21
Potency [1]: inactive
Potency [2]: inactive

O=C(c1ccc(/C=C/c2n[nH]c3ccccc23)cc1)N1CCNCC1
Potency [1]: inactive
Potency [2]: inactive

COC1CC(O[C@H]2CC[C@@]3(C)C(CCC4C3[C@H](OC(C)=O)[C@@H](OC(=O)/C=C/c3ccccc3)[C@]3(C)C(C(C)=O)CC[C@]43O)C2)OC(C)C1OC1CC(OC)C(OC2CC(OC)C(OC3OC(C)C(OC4OC(CO)C(O)C(O)C4O)C(OC)C3O)C(C)O2)C(C)O1 (some centres not stated)
activity change, negative = inhibition [1]: -9.68% [at 19.1 µM]
activity change, negative = inhibition [2]: 20.6% [at 10.7 µM]

C=C(C)[C@@H]1CC[C@]2(C)CC[C@]3(C)[C@H](CC[C@@H]4[C@@]5(C)CC[C@@H](O)C(C)(C)[C@@H]5CC[C@]43C)[C@@H]12
Potency [1]: inactive
Potency [2]: inactive

O=C(O)CCCCCC[C@H]1C(=O)NC(=O)N1CC[C@@H](O)C1CCCCC1
Potency [1]: inactive
Potency [2]: inactive

COC(=O)N[C@H](C(=O)N1[C@@H]2CC[C@@H](C2)[C@H]1c1nc2ccc(-c3ccc4c(c3)C(F)(F)c3cc(-c5cnc([C@@H]6CCC7(CC7)N6C(=O)[C@@H](NC(=O)OC)C(C)C)[nH]5)ccc3-4)cc2[nH]1)C(C)C
Potency [1]: inactive
Potency [2]: inactive

CC(C)(C)Nc1nc(Nc2ccc(C(N)=O)cc2)cc(N)c1C#N
Potency [1]: inactive
Potency [2]: inactive

CC(C)c1cc(C(=O)N2CC[C@H](NC(=O)C3CC3)C2)n[nH]1
Potency [1]: inactive
Potency [2]: inactive

NC1CCC(Nc2cc(-c3cccc(NCc4cccc(F)c4)n3)c(Cl)cn2)CC1 (configuration not stated)
Potency [1]: inactive
Potency [2]: inactive

Cc1c[nH]c2nccc(Oc3c(F)cc(Nc4cc(Cl)nc(N)n4)cc3F)c12
Potency [1]: inactive
Potency [2]: inactive

CC1CC(C(O)C(C)(C)O)OC2CC3(C)C4(C)CCC5C(C)(C)C(=O)CCC5(C)C4CCC3(O)C12O (configuration not stated)
Potency [1]: inactive
Potency [2]: inactive

C[C@@]12CC[C@@H]3[C@@](CC[C@H]4[C@@]3(C)CCC[C@@]4(C)C(=O)O)(CC1=O)C2
Potency [1]: inactive
Potency [2]: inactive

N#Cc1ccc2[nH]cc(CCCCN3CCN(c4ccc5oc(C(N)=O)cc5c4)CC3)c2c1
Potency [1]: inactive
Potency [2]: inactive

COC(=O)c1ccccc1O[C@@H]1O[C@H](CO)[C@@H](O)[C@H](O)[C@H]1O[C@@H]1O[C@@H](C)[C@H](O)[C@@H](O)[C@H]1O
Potency [1]: inactive
Potency [2]: inactive

COc1c2c(c(C)c3c1C(=O)OC3)O[C@@]1(C)CCC3(C(C)(C)O)OC(=O)CC[C@]3(C)[C@H]1C2 (some centres not stated)
Potency [1]: inactive
Potency [2]: inactive

COC(=O)CCc1cc2ccoc2c(OC)c1O[C@@H]1O[C@H](CO)[C@@H](O)[C@H](O)[C@H]1O
Potency [1]: inactive
Potency [2]: inactive

O=C1NC2CCc3nc4ccccc4c(=O)n3C2=Nc2ccccc21 (configuration not stated)
Potency [1]: inactive
Potency [2]: inactive

CCC(C)C1NC(=O)C2CCCN2C(=O)C(NC(C)=O)C(C)OC(=O)C(Cc2ccc(OC)cc2)N(C)C(=O)C2CCCN2C(=O)C(C(C)C)NC1=O (configuration not stated) (Ac-TPIVP[NMeY](Me); ester 1-C; configuration not given here)
Potency [1]: inactive
Potency [2]: inactive

CC(O)(CC(=O)O)CC(=O)OCc1ccc(O[C@@H]2O[C@H](CO)[C@@H](O)[C@H](O)[C@H]2O)cc1 (some centres not stated)
Potency [1]: inactive
Potency [2]: inactive

CCOC(=O)c1sc(NC(=O)[C@H](C(C)C)n2c(=O)[nH]c3ccccc3c2=O)nc1C
Potency [1]: inactive
Potency [2]: inactive

CC1(C)C=CN2C(=O)C3=CCCN3C(=O)[C@@H]2C[C@@]12Nc1ccccc1C2=O
Potency [1]: inactive
Potency [2]: inactive

CN(CCc1ccc(Nc2ncc(-c3cccnc3)s2)cc1)Cc1ccccc1
Potency [1]: inactive
Potency [2]: inactive
